Experimental data from PubChem BioAssay AID1159580 (chemical genetic matrix, 2015).
Several values for one entry are separate records, joined by “and”; a condition that tells them apart may be missing. Equal values may be shown once. Screen size: about 5,500 compounds; about 2,000 (36%) were called active. Roughly 18% stayed inconclusive and do not appear here. Cut-off read from the data, not from the text of the source: active = normalized growth mostly below about 0.91 (no sharp cut-off); inconclusive = no clear call, values can overlap the other calls; inactive = mostly above about 0.92. This is one part of the list.

Assay: chemical genetic growth profiling, strain panel (AID 1159580);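 note: tested at 20 µM; growth read once vehicle control cultures reached saturation at 30 °C; 1 = growth at the plate median or of vehicle wells; lower values mean less growth of the strain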
Settings: S. cerevisiae deletion strains, growth OD

CC(=O)O[C@]1(C(C)=O)CCC2C3C=C(C)C4=CC(=O)CCC4(C)C3CCC21C (stereo partly specified)
normalized growth (locus YAL013W, strain DEP1, stronger effect = lower value): 0.897 (active)
normalized growth (locus YAL021C, strain ccr4, stronger effect = lower value): 1.04 (inactive)
normalized growth (locus YAL026C, strain drs2, stronger effect = lower value): 0.961 (inactive)
normalized growth (locus YAL030W, strain snc1, stronger effect = lower value): 0.959 (inactive)
normalized growth (locus YBL061C, strain skt5, stronger effect = lower value): 0.932 (inactive)
normalized growth (locus YBR009C, strain hhf1, stronger effect = lower value): 0.916 (inactive)
normalized growth (locus YBR021W, strain FUR4, stronger effect = lower value): 0.924 (inactive)
normalized growth (locus YBR023C, strain chs3, stronger effect = lower value): 0.92 (inactive)
normalized growth (locus YBR171W, strain sec66, stronger effect = lower value): 0.926 (inactive)
normalized growth (locus YBR229C, strain ROT2, stronger effect = lower value): 0.985 (inactive)
normalized growth (locus YBR231C, strain swc5, stronger effect = lower value): 0.933 (inactive)
normalized growth (locus YBR279W, strain paf1, stronger effect = lower value): 0.993 (inactive)
normalized growth (locus YCL011C, strain gbp2, stronger effect = lower value): 0.975 (inactive)
normalized growth (locus YCL016C, strain dcc1, stronger effect = lower value): 0.971 (inactive)
normalized growth (locus YCL029C, strain bik1, stronger effect = lower value): 0.958 (inactive)
normalized growth (locus YCL069W, strain vba3, stronger effect = lower value): 0.929 (inactive)
normalized growth (locus YCR088W, strain abp1, stronger effect = lower value): 0.958 (inactive)
normalized growth (locus YDL005C, strain med2, stronger effect = lower value): 0.934 (inactive)
normalized growth (locus YDL035C, strain GPR1, stronger effect = lower value): 0.908 (inactive)
normalized growth (locus YDL040C, strain nat1, stronger effect = lower value): 0.968 (inactive)
normalized growth (locus YDL074C, strain BRE1, stronger effect = lower value): 0.784 (inactive)
normalized growth (locus YDL101C, strain DUN1, stronger effect = lower value): 0.982 (inactive)
normalized growth (locus YDL134C, strain PPH21, stronger effect = lower value): 0.996 (inactive)
normalized growth (locus YDL185W, strain tfp1, stronger effect = lower value): 0.984 (inactive)
normalized growth (locus YDL192W, strain arf1, stronger effect = lower value): 0.957 (inactive)
normalized growth (locus YDR001C, strain nth1, stronger effect = lower value): 0.964 (inactive)
normalized growth (locus YDR069C, strain doa4, stronger effect = lower value): 0.978 (inactive)
normalized growth (locus YDR101C, strain arx1, stronger effect = lower value): 0.969 (inactive)
normalized growth (locus YDR137W, strain rgp1, stronger effect = lower value): 0.775 (active)
normalized growth (locus YDR150W, strain NUM1, stronger effect = lower value): 0.993 (inactive)
normalized growth (locus YDR159W, strain sac3, stronger effect = lower value): 0.892 (inactive)
normalized growth (locus YDR162C, strain NBP2, stronger effect = lower value): 0.804 (active)
normalized growth (locus YDR195W, strain ref2): 0.976 (inactive)
normalized growth (locus YDR297W, strain sur2, stronger effect = lower value): 0.951 (inactive)
normalized growth (locus YDR318W, strain mcm21, stronger effect = lower value): 0.92 (inactive)
normalized growth (locus YDR334W, strain swr1, stronger effect = lower value): 0.962 (inactive)
normalized growth (locus YDR335W, strain msn5, stronger effect = lower value): 0.957 (inactive)
normalized growth (locus YDR388W, stronger effect = lower value): 0.975 (inactive)
normalized growth (locus YDR392W, strain spt3, stronger effect = lower value): 0.445 (active)
normalized growth (locus YDR502C, strain sam2, stronger effect = lower value): 0.904 (active)
normalized growth (locus YEL003W, strain gim4, stronger effect = lower value): 0.941 (inactive)
normalized growth (locus YEL037C, strain rad23, stronger effect = lower value): 0.969 (inactive)
normalized growth (locus YEL061C, strain CIN8 (second series), stronger effect = lower value): 0.959 (inactive)
normalized growth (locus YEL061C, strain CIN8, stronger effect = lower value): 0.989 (inactive)
normalized growth (locus YER015W, strain faa2, stronger effect = lower value): 0.971 (inactive)
normalized growth (locus YER016W, strain bim1, stronger effect = lower value): 0.966 (inactive)
normalized growth (locus YER110C, stronger effect = lower value): 0.958 (inactive)
normalized growth (locus YER111C, strain swi4, stronger effect = lower value): 0.963 (inactive)
normalized growth (locus YER155C, strain BEM2 (second series), stronger effect = lower value): 0.859 (active)
normalized growth (locus YER155C, strain BEM2, stronger effect = lower value): 1.01 (inactive)
normalized growth (locus YER167W, strain BCK2, stronger effect = lower value): 0.88 (active)
normalized growth (locus YFR010W, strain ubp6, stronger effect = lower value): 0.961 (inactive)
normalized growth (locus YGL078C, strain dbp3, stronger effect = lower value): 0.992 (inactive)
normalized growth (locus YGL086W, strain mad1, stronger effect = lower value): 0.91 (active)
normalized growth (locus YGL167C, strain pmr1, stronger effect = lower value): 0.955 (inactive)
normalized growth (locus YGL173C, strain kem1, stronger effect = lower value): 0.92 (inactive)
normalized growth (locus YGL227W, strain vid30, stronger effect = lower value): 0.968 (inactive)
normalized growth (locus YGL240W, strain doc1, stronger effect = lower value): 0.925 (inactive)
normalized growth (locus YGL248W, strain PDE1, stronger effect = lower value): 0.992 (inactive)
normalized growth (locus YGL253W, strain hxk2, stronger effect = lower value): 0.915 (inactive)
normalized growth (locus YGR078C, strain PAC10, stronger effect = lower value): 0.836 (active)
normalized growth (locus YGR135W, strain pre9, stronger effect = lower value): 0.883 (active)
normalized growth (locus YGR229C, strain SMI1, stronger effect = lower value): 0.643 (active)
normalized growth (locus YGR252W, strain gcn5, stronger effect = lower value): 0.862 (inactive)
normalized growth (locus YHR013C, strain ard1, stronger effect = lower value): 0.998 (inactive)
normalized growth (locus YHR027C, strain rpn1, stronger effect = lower value): 0.981 (inactive)
normalized growth (locus YHR030C, strain SLT2, stronger effect = lower value): 0.917 (active) and 0.949 (inactive)
normalized growth (locus YHR079C, strain IRE1 (second series), stronger effect = lower value): 0.969 (inactive)
normalized growth (locus YHR079C, strain IRE1, stronger effect = lower value): 0.958 (inactive)
normalized growth (locus YHR094C, strain hxt1, stronger effect = lower value): 0.98 (inactive)
normalized growth (locus YHR129C, strain ARP1, stronger effect = lower value): 0.94 (inactive)
normalized growth (locus YHR142W, strain chs7, stronger effect = lower value): 0.815 (active)
normalized growth (locus YHR200W, strain rpn10, stronger effect = lower value): 0.956 (inactive)
normalized growth (locus YIL066C, strain RNR3, stronger effect = lower value): 0.878 (inactive)
normalized growth (locus YIL073C, strain SPO22, stronger effect = lower value): 0.887 (inactive)
normalized growth (locus YIL125W, strain kgd1, stronger effect = lower value): 0.982 (inactive)
normalized growth (locus YIR030C, strain dcg1, stronger effect = lower value): 0.973 (inactive)
normalized growth (locus YJL092W, strain hpr5, stronger effect = lower value): 0.944 (inactive)
normalized growth (locus YJL095W, strain BCK1 (second series), stronger effect = lower value): 0.931 (inactive)
normalized growth (locus YJL095W, strain BCK1, stronger effect = lower value): 0.741 (active) and 0.98 (inactive)
normalized growth (locus YJL115W, strain asf1, stronger effect = lower value): 0.973 (inactive)
normalized growth (locus YJL129C, strain trk1, stronger effect = lower value): 0.854 (active)
normalized growth (locus YJL134W, strain LCB3, stronger effect = lower value): 0.989 (inactive)
normalized growth (locus YJL154C, strain vps35, stronger effect = lower value): 0.964 (inactive)
normalized growth (locus YJL164C, strain tpk1, stronger effect = lower value): 0.951 (inactive)
normalized growth (locus YJL166W, strain qcr8, stronger effect = lower value): 0.863 (active)
normalized growth (locus YJL168C, strain set2, stronger effect = lower value): 0.969 (inactive)
normalized growth (locus YJL187C, strain SWE1 (second series), stronger effect = lower value): 0.98 (inactive)
normalized growth (locus YJR043C, strain POL32, stronger effect = lower value): 0.85 (active)
normalized growth (locus YJR066W, strain TOR1, stronger effect = lower value): 0.929 (inactive)
normalized growth (locus YJR075W, strain HOC1, stronger effect = lower value): 0.952 (inactive)
